Screening results: PubChem, National Center for Advancing Translational Sciences (NCATS)
In the library only some 5.7% were active in any assay of this set; here they are far more common.
HT1080NT lethal: kills 2HG-producing HT-1080-NT fibrosarcoma cells; HT-1080-NT fibrosarcoma viability, CellTiter-Glo ATP luminescence, 48 h; Potency, µM (series often up to 46.1 µM), for inactives: top-dose activity, negative = less viability, hits mostly cytotoxic; 360,000 compounds, 1.6% hits;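 further: NT is the 2HG producing partner of a matched IDH1 knockdown line; 0% = DMSO-treated cells and -100% = media-only wells without cells; nearly all actives have a fitted effect of over 55% in size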
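Toxicity toward the 2HG-producing NT line was scored as %Activity, normalised to DMSO and no-cell wells, from CellTiter-Glo luminescence after 48 hours' treatment.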
KB-V1 cytotox: kills drug-selected multidrug resistant KB-V1 cells; 400,000 compounds, 3.4% hits; KB-V1 MDR cells viability, CellTiter-Glo, 72 h; Potency, µM (titrated, usually from 46.1 µM), most hits filed as cytotoxic; further: nearly all actives have a fitted effect of over 60% in size
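KB-V1 cells (P-gp-expressing MDR subline of KB-3-1) in phenol-red-free DMEM with 10% FBS were exposed to library compounds over a concentration series for 72 h at 37 degrees C. Viability read by CellTiter-Glo luminescence; concentration-effect curves fitted after normalization.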
KB-3-1 cytotox: KB-3-1 parental cell cytotoxicity; KB-3-1 viability, CellTiter-Glo ATP luminescence, 72 h; Potency, µM (top dose mostly 46.1 µM), most hits filed as cytotoxic; 400,000 compounds, 1.4% hits; further: nearly all actives have a fitted effect of over 60% in size
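Luminescent ATP read-out (CellTiter-Glo) measures survival of drug-naive KB-3-1 cells after 72 h compound exposure at 37 °C. Titration series was screened from lowest to highest concentration, with DMSO vehicle plates as background controls.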
HT1080 IDH1KD tx: HT-1080 IDH1 knockdown cell toxicity (counter line); HT-1080 IDH1 knockdown viability, ATP luminescence, 48 h; Potency, µM (titrated, usually from 46.1 µM), for inactives: at the highest dose activity, negative = toxicity, most hits filed as cytotoxic; 360,000 compounds, 2% hits;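 further: 0% = DMSO wells and -100% = cell-free medium wells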
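IDH1KD HT-1080 cells, 750/well, RPMI + 5% FBS; compound pinned after 2 h settling; 48 h, 37 °C; CellTiter-Glo luminescence; % activity normalised to DMSO and no-cell wells; curves fitted, classed by r2 and efficacy.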
* = called active by the depositor; i = inactive; ? = inconclusive; . = no result given; ! = not active in a repeat. The call rests on the fitted dose curve; in most records, active means well fitted curve in the direction sought with a large enough effect; inconclusive means small, poorly fitted or top-dose-only effect, or another doubt; inactive means no such curve, though single readings can be large; an effect the other way counts as inactive or inconclusive. Unless noted, on the % scale 0 is the no-effect control and ±100 the full control effect; potency means the concentration at half of the fitted maximal effect.

SMILES | HT1080NT lethal | KB-V1 cytotox | KB-3-1 cytotox | HT1080 IDH1KD tx
O=C(Nc1c(C(=O)c2ccc(Cl)cc2)oc2ccccc12)c1cc(=O)c2ccccc2o1 | . | ? | i | .
CCc1nn(CC(=O)NCC(C)c2ccccc2)c(=O)c2cc3c(OC)cccc3n12 (stereo unspecified) | . | i | i | .
O=C(N/N=C/c1cn(-c2ccccc2)nc1-c1cccs1)c1ccccc1F | -26.4% | 20.6µM* | ? | ?
COc1ccc(Cl)cc1N1C(=O)/C(=C/c2sccc2C)N=C1SCC(=O)NC1CC1 | -20.2% | i | ? | -20.5%
O=C(Nc1ccncc1)C1CCCN(S(=O)(=O)c2cccc3cccnc23)C1 (stereo unspecified) | 3.26µM* | i | ? | ?
O=C(CN1CCN(Cc2ccccc2)CC1)Nc1ccc([N+](=O)[O-])cc1C(=O)Nc1ccccc1F | 16.4µM* | ? | i | 20.6µM*
Cn1c(=O)n(C)c2cc(N3CCOCC3)c(NC(=O)c3ccc(C(C)(C)C)cc3)cc21 | . | i | i | .
Cc1ccc(NC(=O)c2cc(S(=O)(=O)NCCC3=CCCCC3)ccc2F)cc1 | -16.0% | 2.31µM* | ? | -25.0%
CCOC(=O)Cn1c(=O)oc2cc(S(=O)(=O)Nc3ccccc3F)ccc21 | . | i | i | .
Cc1cc(C(=O)Nc2sc3c(c2C#N)CCC(C)C3)no1 (stereo unspecified) | ? | 11.6µM* | ? | ?
O=C(/C=C/c1cccnc1)c1ccc(NC(=O)c2cccc(Br)c2)cc1 | -13.1% | 7.94µM* | ? | -14.6%
Cc1cc(NC(=O)C(C)(C)C)cc(-c2nc3ncccc3o2)c1O | . | i | i | .
CCc1cccc(NC(=O)Cn2c(=O)n(CCC(=O)NCc3ccccc3Cl)c(=O)c3sccc32)c1 | . | i | i | .
Cc1nc2c(c(C)nn2-c2ccccc2)c(C)c1CCC(=O)Nc1ccccc1 | . | i | i | .
Cc1ccc(-c2nc(-c3ccccn3)no2)cc1 | 5.17µM* | 6.51µM* | 9.2µM* | 6.51µM*
Cc1ccccc1Cn1c(C)c(C(=O)N(C)Cc2ccc(F)cc2)sc1=O | 9.4% | 16.4µM* | ? | 4.6%
O=C(Nc1ccc(Br)c2cccnc12)c1cccc2ccccc12 | . | i | i | .
CCOc1ccc(Nc2nc3c(S(=O)(=O)c4ccc(CC)cc4)nnn3c3ccc(Cl)cc23)cc1 | . | i | i | .
Fc1ccccc1CSc1nnc(-c2cnccn2)n1Cc1ccco1 | 0.3% | 18.4µM* | i | 14.8%
COC(=O)c1ccccc1NC(=O)CSc1nc2ccccc2nc1Cc1ccccc1OC | . | ? | i | .
CCc1cccc2c(C(=O)CN3C(=O)NC4(CCCCCC4)C3=O)c[nH]c12 | ? | ? | ? | 5.8µM*
Cc1nc2c(cnn2-c2ccccc2Cl)c(=O)n1-c1ccc(N2CCC(C)CC2)cc1 | -10.0% | 6.51µM* | 16.4µM* | -27.1%
O=C(Nc1ccccc1Sc1ccccc1)c1cnn2c1NC(=C1CC1)C=C2C(F)(F)F | 0.1% | . | . | 4.2%
Cc1cc(F)ccc1NC(=O)C(C(C)C)N1Cc2ccccc2C1=O (stereo unspecified) | . | i | i | .
CCCCOc1ccc(NC(=O)CSc2ccc(C(=O)O)cn2)cc1 | . | ? | i | .
SMILES | HT1080NT lethal | KB-V1 cytotox | KB-3-1 cytotox | HT1080 IDH1KD tx
CCCCNc1c(-c2cccc(-c3cc(C(C)=O)cs3)c2)nc2ccc(C)cn12 | 20.6µM* | 20.6µM* | ? | ?
CCOC(=O)N1CCN(c2c(NCc3ccc(F)cc3)c(=O)c2=O)CC1 | 5.17µM* | i | 5.17µM* | 5.17µM*
CCCCn1c(SCc2nc(N)nc(N3CCCCC3)n2)nc2c1c(=O)n(C)c(=O)n2C | 16.2% | 8.2µM* | i | 12.0%
Cc1nn(C(C)(C)C)c(OC(=O)C2CCCC2)c1S(=O)(=O)c1ccccc1 | ? | ? | 20.6µM* | ?
O=C(CCN1C(=O)/C(=C/c2ccccc2Cl)SC1=S)NCCCN1CCOCC1 | 3.4% | i | 14.6µM* | -9.2%
COc1ccc(-c2nn(-c3ccccc3)cc2CN(C)CCn2ccnc2C)c(F)c1 | 0.0% | 9.2µM* | i | -4.7%
CCOc1ccc(C(=O)c2ccncc2)cc1 | -3.8% | i | i | -19.6%
Cc1c(-c2nnc(SCC(=O)Nc3ccc(Cl)cc3)o2)nnn1-c1ccc(F)cc1 | . | i | i | .
CCOC(=O)C1=C(Nc2ccccc2)CC(C)(O)C(C(=O)OCC)C1c1ccc(Br)cc1 (stereo unspecified) | -0.6% | 23.1µM* | ? | -11.4%
Oc1ccc(C[C@H]2CNC(=S)N2CC2CCCN2C[C@H](Cc2ccc(O)cc2)N2C[C@H](Cc3ccc(O)cc3)N(CC3CCCCC3)C2=S)cc1 (stereo partly specified) | 16.4µM* | i | ? | ?
CCNC(=S)NNC(=O)c1ccccn1 | 1.4% | 11.6µM* | i | -25.1%
O=C(NCC(c1ccc2c(c1)OCO2)N1CCN(c2ccccc2)CC1)C(=O)Nc1ccccc1 (stereo unspecified) | . | i | i | .
Cn1nnnc1Sc1ncnc2scc(-c3cccc(F)c3)c12 | . | i | i | .
O=S(=O)(c1ccc(OC(F)(F)F)cc1)N1CCN(c2nc(-c3ccccc3)nc3ccccc23)CC1 | . | i | i | .
CN(C)c1ccc(C(=C2c3ccccc3-c3ccccc32)c2ccc(N(C)C)cc2)cc1 | . | i | i | .
COc1ccc(-n2c(Cc3cccn3C)nnc2SCC(=O)NCCc2ccccc2)cc1 | 5.7% | 9.2µM* | i | 0.6%
CCN(Cc1nc(-c2cccc(C)c2)no1)S(=O)(=O)c1ccc(C)cc1 | . | i | i | .
C/C(=N\NC(=O)c1cc(-c2cccnc2)nc2ccccc12)c1ccccc1O | -11.5% | 6.51µM* | i | 9.2µM*
CCCCCCCCNC(=O)/C(C#N)=C/c1ccc2c(c1)OCCO2 | 7.5% | i | i | -1.8%
O=C(NNC(=S)Nc1cccc(C(F)(F)F)c1)c1ccc(Cl)cc1Cl | ? | 18.4µM* | ? | ?
N#Cc1cccc(NC(=O)c2cc(C3CCCCN3S(=O)(=O)c3cccc4cccnc34)on2)c1 (stereo unspecified) | 0.1% | i | i | -9.0%
Cc1ccc2occ(CN3CCN(c4ccccc4)CC3)c(=O)c2c1 | -6.2% | 23.1µM* | i | ?
CSc1ncc2c(=O)[nH]c(-c3ccccc3)nc2n1 | ? | i | i | ?
COc1ccc(-c2noc(C3CC(=O)N(c4ccc5c(c4)OCCO5)C3)n2)c(OC)c1 (stereo unspecified) | . | i | i | .
CCc1ccc(NC(=O)COc2ccc(/C=C(/C#N)c3nc4ccccc4[nH]3)cc2OC)cc1 | ? | ? | 1.46µM* | ?
CN(C)c1ccccc1-c1cc(NC=O)c2ncc(-c3cccc(C(F)(F)F)c3)n2c1 | ? | ? | ? | 29.1µM*
COc1nc(OC)nc(Oc2ccc(Cl)cc2[N+](=O)[O-])n1 | 7.1% | i | i | -3.5%
